# The whole screen tested about 360,000 compounds, of which about 25,000 (6.9%) were called active. Inconclusive results (about 9%) are left out. For the sample, actives were picked, then their nearest neighbours and some compounds at random. A number with no mark means an inactive call. Calls come from the whole dose curve; as a rule, active = well fitted inhibition curve with a large enough effect; inconclusive = small, poorly fitted or top-dose-only effect; inactive = flat fitted curve, though single readings scatter.
# Target: Luciferin 4-monooxygenase (Photinus pyralis) (UniProt P08659)
# Sequence (P08659 whole entry, looked up): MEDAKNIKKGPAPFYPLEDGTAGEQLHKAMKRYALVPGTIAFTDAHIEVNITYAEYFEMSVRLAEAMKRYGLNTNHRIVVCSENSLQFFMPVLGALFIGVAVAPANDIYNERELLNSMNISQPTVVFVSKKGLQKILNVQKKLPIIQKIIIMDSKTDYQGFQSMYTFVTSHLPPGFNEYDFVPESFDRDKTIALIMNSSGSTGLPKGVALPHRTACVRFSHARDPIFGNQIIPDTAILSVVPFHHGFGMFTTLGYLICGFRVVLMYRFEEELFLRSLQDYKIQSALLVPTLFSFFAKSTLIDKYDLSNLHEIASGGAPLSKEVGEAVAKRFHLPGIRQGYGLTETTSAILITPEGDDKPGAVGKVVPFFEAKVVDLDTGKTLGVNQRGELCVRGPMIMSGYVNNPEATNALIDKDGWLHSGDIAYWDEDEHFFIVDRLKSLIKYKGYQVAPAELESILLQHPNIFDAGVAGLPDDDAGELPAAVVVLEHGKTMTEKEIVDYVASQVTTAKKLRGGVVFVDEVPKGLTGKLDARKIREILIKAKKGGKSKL
# Assay: qHTS profiling assay for firefly luciferase inhibitor/activator using purifed enzyme and Km concentrations of substrates (counterscreen for miR-21 project); note: nearly all actives have a fitted effect of over 55% in size;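 for activity change, negative = inhibition: plate controls were vehicle for no effect and reference inhibitor for full effect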
# Settings: purified FLuc, luminescence inhibition; series mostly up to 57.5 µM; activity change, negative = inhibition: at the top concentration
# In short: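 Purified P. pyralis luciferase, 10 nM final, with Km-level 10 uM D-luciferin and 10 uM ATP in 50 mM Tris acetate pH 7.5, 10 mM Mg acetate, 0.01% Tween-20, 0.05% BSA; 6-point qHTS titration about 60 µM downward; luminescence read.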
# Potency is the fitted concentration of half-maximal effect.
SMILES,"activity change, negative = inhibition [%]",Potency
Cc1nc2cc(NC(=O)NC3CC3)ccc2n1C,-15,–
Cc1ccc2nc(C)cc(N/N=C/c3ccc(F)cc3)c2c1,-1.41,–
COc1ccc(Cl)cc1NC(=O)C(C)Sc1nc2c(c(=O)[nH]1)CCCC2 (stereo unspecified),-5.09,–
CCN(CC)S(=O)(=O)c1ccc(N2CCOCC2)c(NC(=O)C2CSC3(C)CCC(=O)N23)c1 (stereo unspecified),-0.501,–
CN(c1ccccc1)S(=O)(=O)c1ccc(C(=O)NCCc2ccccc2)cc1,-2.94,–
CCc1ccccc1OCC(=O)Nc1ccc(C)c(S(=O)(=O)N2CCCCCC2)c1,3.6,–
CCOc1ccc2c(c1)C(c1ccc(C)cc1)=NNC(c1ccc(C)cc1)=N2,–,23.9 µM (active)
Cc1cc(=O)oc2c(C)c(OC(C)C(=O)NC3CCN(Cc4ccccc4)CC3)ccc12 (stereo unspecified),0.301,–
O=C(c1ccc(F)cc1)n1cc(C(=S)N2CCOCC2)c2ccccc21,–,inactive
Cc1ccc(OCC(=O)OCc2cc(=O)n3nc(C4CC4)sc3n2)cc1C,-5.73,–
CC(=O)c1ccc2c(ccc3ccccc32)c1,–,21.3 µM (active)
Cc1ccc(C(=O)COc2cccc(NC(=O)c3ccco3)c2)cc1,–,23.9 µM (active)
CN(C(=O)COC(=O)CCCc1c[nH]c2ccccc12)c1c(N)n(Cc2ccccc2)c(=O)[nH]c1=O,4.71,–
COc1ccccc1Nc1c2c(nc3ccc(NC(=O)/C=C/c4cc(OC)c(OC)c(OC)c4)cc13)CCCC2,22.1,–
CCN(CCCNC(=O)c1cc2cc3cc(OC)ccc3nc2s1)c1ccccc1,-6.12,–
CCCN(CCC)CCCNC(=O)Cn1cc2c(n1)-c1c(oc(C(=O)N3CCCC3)c1C)CC2,-4.79,–
COC(=O)CC1=NN(c2ccccc2)C(=O)C1,1.6,–
Cc1cc(C)nc(SCc2nnc(SCC(=O)Nc3ncc(C)s3)n2Cc2ccco2)n1,-1.43,–
CN1C(=O)c2[nH]nc(-c3ccc(F)cc3)c2C1c1ccccn1 (stereo unspecified),-3.01,–
Cc1nn(CC(=O)O)c(=O)c2cc3cc(F)ccc3n12,2.27,–
Cc1nc2ccccc2c(=O)n1NC(=O)c1ccc(Cl)c([N+](=O)[O-])c1,6.72,–
COc1cc(C(=O)NCC(c2ccco2)N2CCCC2)ccc1OCc1ccccc1 (stereo unspecified),2.12,–

SMILES,"activity change, negative = inhibition [%]",Potency
CN(Cc1cc2cc(F)ccc2[nH]1)Cc1nc(-c2cnccn2)no1,1.36,–
COc1cccc(C(=O)NCCSc2ccc(Br)cc2)c1,-13.2,–
O=C(Nc1ccc2sc3ccccc3c(=O)c2c1)c1ccccc1Cl,–,2.13 µM (active)
NS(=O)(=O)c1ccc(Nc2nc(-c3ccccc3)cs2)cc1,–,21.3 µM (active)
COc1cc(C(=O)N2CCN(c3ccc(Nc4ccc(C)cc4)nn3)CC2)cc(OC)c1OC,1.35,–
CCOc1ccc(CNCCSc2nnnn2C)cc1,6.42,–
O=C(Nc1cccc(Cl)c1)OCc1ccccn1,–,26.9 µM (active)
Nc1cccc(-c2cc(-c3ccccc3)nc(-c3cccc(N)c3)n2)c1,1.65,–
CSc1ncccc1C(=O)NC1CCCCCC1,-1.16,–
Cc1ccc(COC(=O)CN2C(=O)NC3(CCCC3)C2=O)cc1,0.195,–
O=C(/C=C/c1ccccc1)N1CCN(Cc2cc(=O)n3nc(-c4ccccc4F)sc3n2)CC1,3.3,–
COc1cc(CNC(=O)c2cc3n(n2)CCCN(Cc2cccc(F)c2)C3=O)cc(OC)c1OC,4.25,–
CC1=NNC(=O)C1CCC(=O)N/N=C\c1ccc(Cl)c(Cl)c1 (stereo unspecified),-6.92,–
COc1ccc(OC)c(CN2CCN(C(=O)CNC(=O)c3cc(C)cc(C)c3)CC2)c1,0.562,–
COc1cc(C)ccc1OCCSc1nc2ccc(NC(=O)c3ccc(C)cc3)cc2s1,-15.1,–
Cc1cc(-c2csc(N)n2)c(C)n1-c1ccccc1,–,19 µM (active)
COc1ccc2nc(N3CCCC(O)C3)c(C#N)cc2c1 (stereo unspecified),–,7.57 µM (active)
Fc1ccc(Nc2nc(SCc3ccccc3Cl)nc3ccccc23)cc1,-16.5,–
CCOc1ccc(NC(=O)COc2ccc(C(=O)N3CCC(C(N)=O)CC3)cc2OC)cc1,3.81,–
CCOC(=O)CNC(=O)c1cc2c(=O)n3cccc(C)c3nc2s1,-11.1,–
Cc1ccc(C)c(N2CCN(C(=O)Cn3ncc4c(=O)oc5ccc(C)cc5c43)CC2)c1,2.16,–
C#CCSc1nnc(-c2sc3ccccc3c2Cl)o1,–,5.36 µM (active)

SMILES,"activity change, negative = inhibition [%]",Potency
Cc1cccc(CNC(=O)c2cnc3sc(N4CCCCC4)nn3c2=O)c1,-1.04,–
CC1(C)NC(=O)N(CC(=O)N2CCN(S(=O)(=O)c3ccccc3F)CC2)C1=O,3.62,–
CC(C)C(C)NC(=O)COc1nc2ccccc2nc1N(C)C1CCCCC1 (stereo unspecified),0.505,–
CCOc1cc(-c2nnc(SCC(=O)NC3CCCCC3)nc2-c2ccc(OC)c(OCC)c2)ccc1OC,2.92,–
Cc1ccc(-c2nnc(Nc3ccc(OCC(N)=O)cc3)c3ccccc23)cc1S(=O)(=O)NCC1CCCO1 (stereo unspecified),-26.1,–
COc1cc(NC(=O)c2nc3ccccc3nc2C)cc(OC)c1OC,-14,–
O=C(O)c1ccc(NS(=O)(=O)c2ccc3c(c2)C(=O)c2cc(S(=O)(=O)Nc4ccc(C(=O)O)cc4)ccc2-3)cc1,–,23.9 µM (active)
CN(C)c1ccnc(Nc2ccc(F)cc2)c1C#N,1.3,–
Cc1ccc(C(=O)COC(=O)C(Cc2c[nH]c3ccccc23)NC(=O)c2ccc(Br)cc2)cc1 (stereo unspecified),0.131,–
CCOCCCNc1c(CC)c(C)c(C#N)c2nc3ccccc3n12,0.35,–
COc1cccc(C(=O)Nc2nnc(S(=O)(=O)N(C)c3ccccc3)s2)c1,-19.1,–
O=S(=O)(c1ccc(Br)cc1)c1nnn2c1nc(N1CCOCC1)c1sccc12,4.66,–
O=C(CC1N=C2c3ccccc3N=C(SCc3cccc(Cl)c3)N2C1=O)NCc1ccc2c(c1)OCO2 (stereo unspecified),-9.72,–
COc1cccc(OCC(=O)Nc2ccccc2C(N)=O)c1,–,4.78 µM (active)
NC(N)=N/N=C/c1ccc(OCc2ccc(Cl)cc2Cl)cc1,–,16.9 µM (active)
CCCOC(=O)Nc1ccccc1C(N)=O,3.69,–
Cc1ccc(NC(=O)c2csc3c2CCCC3)cc1,–,4.26 µM (active)
CC(C)Sc1oc(-c2cccs2)nc1S(=O)(=O)c1ccc(Cl)cc1,-3.69,–
CC(=O)Cn1cnc2c(cnn2-c2ccccc2)c1=O,-18.6,–
COc1ccc(CCNC(=O)COC(=O)Cc2cccc(F)c2)cc1,-0.275,–
O=C(Nc1nnc(Cc2ccccc2)s1)c1cnccn1,-20.1,–
CCCc1cc(=O)n2[nH]c(C)c(-c3ccc(Cl)cc3)c2n1,-2.04,–

SMILES,"activity change, negative = inhibition [%]",Potency
CN1CCc2ccccc2C1Cc1ccccc1NC(=O)c1sc2ccccc2c1Cl (stereo unspecified),-3.51,–
S=c1[nH]nc(/C=C/c2ccccc2)o1,–,26.9 µM (active)
CCOc1ccc(C(=O)c2cn(Cc3ccc(F)cc3)c3ccc(F)cc3c2=O)cc1,-2.06,–
COc1cc(C#Cc2ccc3cc(CCCO)oc(=O)c3c2)cc(OC)c1,–,4.78 µM (active)
O=C(NCCS(=O)(=O)N1CCN(c2ccccc2)CC1)c1ccco1,2.07,–
O=C(NCc1ccc(F)cc1)c1ccc2nc(N3CCCCC3)sc2c1,-9.13,–
CC1(C)CC(=O)C=C(c2ccc(Cl)c(C(F)(F)F)c2)C1,-1.98,–
Cc1cccc(Oc2c([N+](=O)[O-])c(=O)n(C)c3ccccc23)c1,-3.1,–
Cc1cc(Br)ccc1SCC(=O)OCC(=O)NCc1ccc2c(c1)OCO2,2.23,–
COCCn1c(SCC(=O)c2cc(C)ccc2C)nc2cc(C(=O)NC3CCCC3)ccc2c1=O,-4.5,–
COc1ccc(C(=O)CSc2nc(C)cc(C)n2)cc1[N+](=O)[O-],-13.8,–
O=C(CCc1nc(CN2CCN(S(=O)(=O)c3ccc(Br)cc3)CC2)no1)N1CCCCC1,-2.89,–
CC(=O)c1cccc(S(=O)(=O)N2CCC(n3nnc4cc(F)ccc43)CC2)c1,1.11,–
Cc1nn(CC(=O)N/N=C/c2ccc(F)cc2)c(C)c1[N+](=O)[O-],-0.587,–
COC(=O)c1ccccc1NC(=O)c1ccc(COc2ccccc2Cl)o1,0.735,–
CCS(=O)(=O)N1CCc2cc(C(=O)N3CCN(c4ccccc4OC)CC3)ccc21,-4.59,–
Cc1ccccc1Nc1scc(-c2ccc(Br)cc2)[n+]1-c1ccccc1C,-1.41,–
O=C(N/N=C\c1cccc(Br)c1)c1ccccc1-n1cccc1,0.179,–
COc1ccc(N2CCN(C(=O)CCc3nc(-c4ccc(C)cc4)no3)CC2)cc1,-20,–
COCCCNC(=O)CNC(=O)c1nn(-c2ccc(OC)cc2)c(=O)c2ccccc12,-0.501,–
O=c1c2ccccc2ncn1/N=C/c1ccccc1,–,1.69 µM (active)
CCCC(=O)Nc1nc2ccc(NC(=O)c3cccnc3)cc2s1,-20.6,–

SMILES,"activity change, negative = inhibition [%]",Potency
OCc1cnc(SCc2ccc(F)cc2)n1Cc1ccc(F)cc1,-8.03,–
Cc1ccc(Cl)cc1NC(=O)CSc1nc2ccccc2nc1Cc1ccccc1,-1.64,–
Nc1nc(COC(=O)CCC(=O)c2ccc(Cl)cc2)nc(Nc2ccccc2)n1,-5.03,–
CCOc1ccc2nc(C(=O)N3CCCC(C)C3)sc2c1 (stereo unspecified),–,1.69 µM (active)
CCCCCCOC(=O)NCC(O)c1ccccc1 (stereo unspecified),–,12 µM (active)
COc1ccc(-c2cn[nH]c2-c2ccc(OC)cc2)cc1,4.38,–
C/C(=N\NC(=O)CSc1nc2ccccc2c(=O)n1-c1ccccc1C)c1cccs1,2.93,–
CC(C)=C(NC(=O)c1ccccc1)C(=O)N/N=C(\C)c1ccccc1O,4.12,–
Cc1nc(SCC(=O)N2CC(=O)Nc3ccccc32)c2c(C)c(C)sc2n1,1.77,–
COc1cccc(/C=C2/SC(=S)N(CC(=O)NC3C=CS(=O)(=O)C3)C2=O)c1 (stereo unspecified),–,6.75 µM (active)
COc1ccc(NC(=O)CCCc2nnc3n(CCC(C)C)c(=O)c4sccc4n23)c(OC)c1,1.17,–
CCOC(=O)CCCNC(=O)COC(=O)/C=C/c1ccc2c(c1)OCO2,-6.33,–
O=C(/C=C/c1ccccc1[N+](=O)[O-])OCC(=O)N1CCCC1,-2.54,–
Oc1ccc(-c2cccc(-c3ccc(O)cc3)c2)cc1,–,16.9 µM (active)
COc1ccc(N=Cc2c(O)[nH]c3ccccc23)cc1OC,–,15.1 µM (active)
COc1ccc(CNC(=O)c2cc3c(=O)[nH]c4ccc(C)cc4c3s2)c(OC)c1,-8.78,–
CCOc1cc(CNC(=O)c2sc3ncnc(N(C)C4CCCCC4)c3c2C)ccc1OC,-12.1,–
Cc1cc2nc(NC(=O)c3ccc(S(=O)(=O)N4CCOCC4)cc3)sc2cc1C,4.43,–

# From PubChem BioAssay AID588342 (National Center for Advancing Translational Sciences (NCATS), 2011)
